# High-throughput results from PubChem.
# In the library only some 6.6% were active in any assay of this set; here they are far more common.
# KB-3-1 tox: KB-3-1 parental cell cytotoxicity; Potency, µM (doses to about 46.1 µM), hits mostly cytotoxic; KB-3-1 viability, CellTiter-Glo ATP luminescence, 72 h; actives 1.4% (n = 400,000); note: % is set by controls: 0 for no effect and ±100 for the full control effect; nearly all actives have a fitted effect of over 60% in size
#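 Cytotoxicity measured as CellTiter-Glo luminescence after 72 h at 37 C. Compound titrations were pinned onto drug-naive KB-3-1 parental adenocarcinoma cells grown in DMEM with 10% FBS, and normalized data fitted to concentration-response curves.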
# HepG2 tox: HepG2 cytotoxicity, counter-screen for TGF-b inhibitors. HepG2 CAGA-GFP viability, ATP luminescence, 18 h. Potency, µM (titrated, usually from 46.1 µM), inactives show at the top dose activity change, negative = cytotoxicity, usual class: cytotoxic. actives 0.76% (n = 410,000)
#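 HepG2 CAGA-GFP cells (1000/well, DMEM with 1% FBS) received compound, then TGF-beta at 500 pg/mL final, and were incubated 18 hours at 37 degrees C. Viability was read by CellTiter-Glo luminescence. Media-only wells were set as complete cell-killing and DMSO as no toxicity.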
# TGFb inhibitor: inhibitors of TGF-b signaling | actives 1.2% (n = 410,000) | HepG2 CAGA-GFP TGF-b/SMAD3 reporter, GFP fluorescence, 18 h; TGF-beta stimulated, 500 pg/mL final | Potency, µM (doses to about 46.1 µM), for the others: at the top dose activity, negative = inhibition, usual class: inhibitors; note: % is set by controls: 0 for no effect and ±100 for the full control effect; nearly all actives have a fitted effect of over 65% in size
#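 Using HEPG2 CAGA-GFP reporter cells at 1000 cells/well, we pinned test compounds, stimulated with recombinant TGF-beta (500 pg/mL final) and measured total well GFP after 18 h.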
# HT1080 IDH1KD tx: kills HT-1080 cells with IDH1 knockdown. HT-1080 IDH1 knockdown viability, ATP luminescence, 48 h. Potency, µM (series often up to 46.1 µM), for the others: at the top dose activity, negative = toxicity, most hits filed as cytotoxic. actives 2% (n = 360,000). AID 686971;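 note: 0% = DMSO wells and -100% = cell-free medium wells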
#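 CellTiter-Glo luminescence after 48 h compound exposure at 37 degrees C of IDH1-knockdown HT-1080 cells in 5% FBS RPMI. %Activity scaled between DMSO wells and cell-free media wells, with curves fitted and assigned curve classes.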
# KB-V1 cytotox: KB-V1 MDR subline cytotoxicity | actives 3.4% (n = 400,000) | AID 1347076 | Potency, µM (doses to about 46.1 µM), most hits filed as cytotoxic | KB-V1 MDR cells viability, CellTiter-Glo, 72 h; note: % is set by controls: 0 for no effect and ±100 for the full control effect; nearly all actives have a fitted effect of over 60% in size
#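 Readout: CellTiter-Glo luminescence, 10 min after addition. Cells: KB-V1 MDR subline, 72 h at 37 degrees C with compound. Analysis: corrected, normalized data fitted to concentration-effect curves.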
# HT1080NT lethal: kills 2HG-producing HT-1080-NT fibrosarcoma cells; HT-1080-NT fibrosarcoma viability, CellTiter-Glo ATP luminescence, 48 h; Potency, µM (highest dose often 46.1 µM), for inactives: top-dose activity, negative = less viability, hits mostly cytotoxic; actives 1.6% (n = 360,000);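 note: NT is the 2HG producing partner of a matched IDH1 knockdown line; 0% = DMSO-treated cells and -100% = media-only wells without cells; nearly all actives have a fitted effect of over 55% in size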
#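 Compounds were tested in concentration-response format on HT-1080-NT cells for 48 hours at 37 degrees C. Cell viability came from CellTiter-Glo luminescence; curves were classified by r2, response magnitude and activity.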
# Numbers without * were called inactive; i = inactive; ? = inconclusive; nt = not tested or not shown. Calls come from the whole dose curve; as a rule, active = well fitted curve in the direction sought with a large enough effect; inconclusive = small, poorly fitted or top-dose-only effect, or another doubt; inactive = no such curve, though single readings can be large; an effect the other way counts as inactive or inconclusive. Potency is the fitted concentration of half-maximal effect.
SMILES,KB-3-1 tox,HepG2 tox,TGFb inhibitor,HT1080 IDH1KD tx,KB-V1 cytotox,HT1080NT lethal
COCCNC(=O)c1nn(-c2ccc(C)cc2)c(=O)n(C)c1=O,i,1%,15%,nt,i,nt
CCCCOC(=O)Nc1ccccc1C(=O)N1CCCC1,i,5%,3%,10%,13µM*,0%
CCOc1cc(CN2CCCCC2)ccc1OC,i,-4%,12%,-10%,i,7%
CSc1cccc(NC(=O)C(c2ccccc2)N2Cc3ccccc3C2=O)c1 (configuration not stated),nt,-14%,?,nt,nt,nt
C[C@@H]1C(c2ccccc2)=NN(c2ccccc2)[C@H]1C(=O)N1CCOC1=O,i,0%,6%,?,i,-21%
Cc1ccc(C(=O)NCCN2C3=NC[C@H](Cc4ccc(O)cc4)N3C[C@H]2Cc2ccc(O)cc2)cc1Br,i,-19%,-12%,2%,i,2%
CC1CCN(C(=O)Cn2cc(SCC(=O)NCc3ccc(F)cc3)c3ccccc32)CC1,nt,-7%,?,nt,nt,nt
CCOC(=O)c1c(-c2ccc(-c3ccccc3)cc2)csc1NC(=O)CNCCN(C)C,?,i,?,9.2µM*,?,9.2µM*
COc1ccccc1C(=O)N(Cc1ccco1)Cc1ccccc1F,nt,-20%,0%,nt,nt,nt
CCN(Cc1ccccc1)Cc1c(O)ccc2c(=O)c(-c3ccccc3OC)c(C(F)(F)F)oc12,i,-16%,?,nt,i,nt
Cc1cccc2nc(-c3cccnc3)c(Nc3ccccc3)n12,?,-41%,?,-7%,18µM*,-5%
C=C(C)Cc1c(C)c(C#N)c2[nH]c3ccccc3n2c1=O,?,-18%,-32%,16µM*,?,-13%
CCOC(=O)c1noc2ncnc(NCc3ccccc3OC)c12,i,-20%,?,nt,i,nt
CCOC(=O)c1[nH]c(C)c(C(=O)NCc2ccc(F)cc2)c1C,i,-3%,-5%,nt,i,nt
C=CCNc1nc(-c2ccccc2)c(C(=O)OCC)cc1C#N,10µM*,-4%,0%,?,?,?
O=C(Nc1c(F)cccc1F)c1cnc(N2CCN(c3ccccn3)CC2)c2ccccc12,?,-2%,-24%,-15%,10µM*,-18%
O=C(c1ccccc1)c1ccc(-n2ccnc2)c([N+](=O)[O-])c1,i,-35%,0%,2%,18µM*,7%
COc1ccc(C)c(-n2c(=O)n(Cc3ccccc3)c(=O)c3[nH]cnc32)c1,i,0%,-5%,0%,i,12%
COc1ccc(NS(=O)(=O)c2cccc(NC(=O)c3ccc(S(=O)(=O)N4CCCCCC4)cc3)c2)cc1,21µM*,-21%,0%,?,?,?
CC1=CC(C)(C)N(S(=O)(=O)c2ccc(C)cc2)c2ccccc21,16µM*,-36%,?,?,?,6.3µM*
COc1cccc(C2(C)NC(=O)N(CC(=O)c3cc(C)n(C4CC4)c3C)C2=O)c1 (configuration not stated),i,1%,-20%,-5%,16µM*,-2%
COc1ccc2nc(Cl)cc(Cl)c2c1,i,-48%,-4%,19%,i,24%
